# TDP1 cell noCPT = qHTS for Inhibitors of human tyrosyl-DNA phosphodiesterase 1 (TDP1): qHTS in cells in absence of CPT | DT40 Tdp1-/- hTDP1 cells, no CPT, ATP luminescence, 48 h | Potency, µM (titrated, usually from 46.2 µM), for inactives: top-dose activity change, negative = growth inhibition, actives largely listed as inhibitors | hit rate 15% among 420,000 | AID 686978, 2013; note: potency is the fitted concentration of half-maximal effect; nearly all actives have a fitted effect of over 55% in size
#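 Chicken DT40 Tdp1-/- cells stably complemented with human TDP1 were seeded at 400 cells/well with DMSO in place of 20 nM camptothecin. After compound pinning, cells grew at least 48 hr at 37 °C; viability read by CellTiter-Glo luminescence.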
# DT40 TDP1 CPT = growth inhibition of DT40 Tdp1-/-;hTDP1 cells with camptothecin (screen for TDP1 inhibitors). hit rate 12% among 420,000. chicken DT40 Tdp1-/-;hTDP1 cells + 20 nM CPT, ATP luminescence, 48 h. AID 686979. Potency, µM (top dose mostly 46.2 µM), inactives show top-dose activity change, negative = growth inhibition, most hits filed as inhibitors; note: potency is the fitted concentration of half-maximal effect; nearly all actives have a fitted effect of over 55% in size
#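 Chicken DT40 Tdp1-/- cells stably complemented with human TDP1 were seeded at 400 cells/well in medium containing 20 nM camptothecin, exposed to pin-transferred compounds, and grown at 37 °C for at least 48 hr. Viability was read as ATP luminescence.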
# LDHA block = blocks human lactate dehydrogenase A; P00338; purified LDHA, NADH/diaphorase-resazurin fluorescence; active compounds read low; activity change, % (values are at about 110 or 230 µM); hit rate 0.15% among 480,000; in the data active = activity change below about -30%; inconclusive = mostly about -25% to -30%;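 note: plate controls were DMSO wells for no effect and wells without enzyme for full effect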
#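 Human LDH5 at 2 nM final in Tris HCl pH 7.4 with 0.06 mM NADH and 0.2 mM pyruvate, reacted 5 minutes at room temperature. Remaining NADH coupled via diaphorase/resazurin; resorufin fluorescence read at 0 and 20 minutes, normalized to enzyme-free and DMSO wells.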
# RORgamma inh = inhibitors of mouse ROR gamma transcriptional activity. P51450. Drosophila S2 Gal4-RORgamma UAS-luciferase reporter, 20 h. Potency, µM (top dose mostly 53.6 µM), for inactives: at the highest dose activity change, negative = inhibition, usual class: inhibitors. hit rate 5.4% among 310,000. AID 2551; note: potency is the fitted concentration of half-maximal effect; nearly all actives have a fitted effect of over 60% in size
# Target sequence (P51450 whole entry, looked up, the tested form may be a part): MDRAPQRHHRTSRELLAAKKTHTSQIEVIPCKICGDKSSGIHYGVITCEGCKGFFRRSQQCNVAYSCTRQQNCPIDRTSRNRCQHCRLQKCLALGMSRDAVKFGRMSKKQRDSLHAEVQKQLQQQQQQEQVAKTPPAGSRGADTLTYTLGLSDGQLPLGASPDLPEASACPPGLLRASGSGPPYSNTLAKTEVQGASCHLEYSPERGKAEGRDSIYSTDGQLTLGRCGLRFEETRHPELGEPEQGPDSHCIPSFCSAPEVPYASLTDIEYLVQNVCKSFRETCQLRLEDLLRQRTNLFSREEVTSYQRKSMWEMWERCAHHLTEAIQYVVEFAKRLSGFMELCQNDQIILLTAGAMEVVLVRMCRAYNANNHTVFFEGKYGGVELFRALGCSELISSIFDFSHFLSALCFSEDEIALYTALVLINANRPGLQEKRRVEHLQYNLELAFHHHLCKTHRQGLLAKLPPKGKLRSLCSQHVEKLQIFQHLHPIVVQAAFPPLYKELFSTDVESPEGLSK
#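 Schneider cells (Drosophila), stable Gal4 DBD–ROR gamma + UAS-luc; 1 hr cmpd preincubation; Cu2+ induction 700 uM final; 20 hr ambient; luminescence.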
# VP16 counter = Gal4-VP16 reporter inhibition counter-screen; Drosophila S2 Gal4-VP16 UAS-luciferase, luminescence, 20 h; Potency, µM (series often up to 53.6 µM), for the others: at the highest dose activity, negative = inhibition, most hits filed as inhibitors; hit rate 3.5% among 310,000; AID 2546;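 note: Gal4-VP16 expression switched on by copper sulfate through the metallothionein promoter; potency is the fitted concentration of half-maximal effect; nearly all actives have a fitted effect of over 50% in size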
# IL1B secr inh = inhibitors of inflammasome signaling (IL-1 beta secretion). activity change, % at 57.5 µM. THP-1 LPS/ATP IL-1B secretion, AlphaLISA, 16 h; active compounds read low. hit rate 4.7% among 360,000; in the data active = activity change below about -50%; inconclusive = mostly about -30% to -49%
#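 Secreted IL-1B measured by AlphaLISA bead assay after 16 h compound exposure of THP-1 cells; compounds (final up to 57.5 uM) added 1 h before LPS (250 ng/mL) and ATP (1.25 mM) stimulation; lower signal means less secretion.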
# An asterisk follows results filed as active; ? = inconclusive; . = not tested or not shown; ! = repeats disagree. Compounds with a hit are over-represented: about 18% of the library has one in this group of screens. Unless noted, calls come from the whole dose curve; as a rule, active = well fitted curve in the direction sought with a large enough effect; inconclusive = small, poorly fitted or top-dose-only effect, or another doubt; inactive = no such curve, though single readings can be large; an effect the other way counts as inactive or inconclusive. Unless noted, % is set by controls: 0 for no effect and ±100 for the full control effect.
SMILES,TDP1 cell noCPT,DT40 TDP1 CPT,LDHA block,RORgamma inh,VP16 counter,IL1B secr inh
COc1ccc(C(C)(C)C)cc1NC(=O)c1ccc2ncsc2c1,?,?,0.7,?,-8.3%,-51.3*
CCCn1c(=N)c(C(=O)NC2CCCC2)cc2c(=O)n3cccc(C)c3nc21,11.6µM*,?,-6.3,?,-13.5%,-20.7
O=C(NCCCO)Nc1ccc2nc(-c3ccco3)c(-c3ccco3)nc2c1,.,.,.,-27.7%,-2.5%,.
COC1=C(Nc2ccc(O)cc2)C(=O)c2ccccc2C1=O,?,4.11µM*,23.0,-33.0%,-26.3%,-64.2*
COc1ccc(-n2ncc3c(N4CCN(c5cccc(C)c5)C(C)C4)ncnc32)cc1 (stereo not drawn),10.3µM*,2.91µM*,0.6,.,.,.
COc1ccc(NC(=O)NC2CCN(c3nc(C)cc(C)n3)CC2)cc1,.,.,11.1,.,.,.
CCN(CC)C1Oc2cc3c(cc2C(c2cc(OC)c(O)c(OC)c2)C1C)OCO3 (stereo not drawn),?,?,9.0,.,.,27.0
N#Cc1cc([N+](=O)[O-])ccc1Oc1cccc(/C=N/NC(=O)c2cccc(Cl)c2)c1,20.6µM*,?,-4.8,?,-16.7%,?
COc1ccc(CC(=O)Nc2c(C(=O)N3CCN(c4ccccc4)CC3)oc3ccccc23)cc1OC,?,?,1.0,10.1%,2.7%,-25.8
COc1ccc(-c2cc3nc(NCCCN(C)C)n(C)c(=O)c3s2)c(C)c1,?,?,-6.0,.,.,-20.7
CCCS(=O)(=O)NCc1nnnn1-c1ccccc1,.,.,6.6,.,.,.
CCN1CCC(N(C(=O)c2ccc3ccccc3n2)C2CC2)CC1,.,.,5.7,.,.,.
Cc1ccc(C)c(NC(=O)Cn2c(=O)n(Cc3ccco3)c(=O)c3oc4ccccc4c32)c1,10.3µM*,16.4µM*,-6.2,.,.,.
O=C(NCc1ccccc1Cl)c1ccc(CSCc2ccccc2Cl)o1,20.6µM*,16.4µM*,0.8,.,.,.
Cc1cccc(C(=O)Nc2c(C)ccc3nsnc23)c1,.,.,0.3,.,.,.
COc1ccc(C(=O)Nc2ccc3nc(N4CCN(C)CC4)cc(C)c3c2)c(OC)c1,?,?,-3.9,?,-23.7%,-86.3*
Cc1ccc(NC(=O)C2(S(=O)(=O)c3ccc(Cl)cc3)CC2)c(Br)c1,16.4µM*,?,-1.7,-1.7%,3.4%,-3.5
CCOC(=O)C1=CN(c2ccc(F)cc2)C=C(C(=O)OCC)C1c1ccc(F)cc1,.,.,-0.6,.,.,.
CCOC(=O)c1c(C)oc2c1c1c(c3ccccc32)OCN(Cc2ccccn2)C1,?,?,22.6,7.08µM*,11.2µM*,-75.3*
O=C(Nc1ccc(C(=O)Nc2cccc3ncccc23)cc1)c1ccccc1,.,.,3.4,.,.,.
N#Cc1ccc(Cn2c(CN3CCCCC3)nc3scc(-c4cccs4)c3c2=O)cc1,.,.,0.4,.,.,.
CCC(C)NC(=O)c1ccc2nc(-c3ccco3)c(-c3ccco3)nc2c1 (stereo not drawn),12.6µM*,15.8µM*,13.5,.,.,.
Cc1cc(C)nc(Nc2nc3ccccc3c(=O)[nH]2)n1,.,.,-7.1,.,.,.
CC(C)C[C@H](NC(=O)c1nc[nH]c1C(=O)N1CCC(C)CC1)C(=O)OCc1ccccc1,-18.3%,?,5.3,?,?,-8.5
Nc1nc(-c2ccc3ccccc3c2)cs1,-28.8%,6.8%,-5.1,-1.9%,?,-67.5*
SMILES,TDP1 cell noCPT,DT40 TDP1 CPT,LDHA block,RORgamma inh,VP16 counter,IL1B secr inh
CCCn1cnc2sc(CC)cc2c1=O,-23.8%,2.7%,-2.4,35.0%,-6.5%,-3.2
O=C(N/N=C/c1ccc(O)c(O)c1)c1cccc(S(=O)(=O)N2CCCCC2)c1,-19.8%,?,9.5,-5.1%,-5.1%,30.4
CCn1c(=O)c2cc(C(=O)N(C)c3ccccc3F)sc2c2ccccc21,14.6µM*,?,-3.9,-5.1%,2.8%,-71.7*
COc1ccc(CCNC(=O)CCCCn2c(=O)c3ccccc3n(Cc3cc(C)ccc3C)c2=O)cc1OC,8.5%,-16.6%,-8.6,.,.,.
CCc1cccc(Nc2ncnc3onc(-c4ccc(F)cc4)c23)c1,16.4µM*,23.1µM*,-0.1,.,.,.
Cc1c(C(=O)N(Cc2ccc(N(C)C)cc2)Cc2ccco2)oc2cc(Br)ccc12,9.2µM*,23.1µM*,0.9,.,.,.
COc1ccc(N(Cc2nc(-c3ccccc3)no2)S(=O)(=O)c2ccc3c(c2)OCCO3)cc1,.,.,11.7,.,.,.
O=C(COc1ccc(Cl)c(Cl)c1)NN1C(=O)C2C(C1=O)C1C=CC2C12CC2 (stereo not drawn),18.4µM*,-18.9%,-0.7,44.3%,13.7%,-1.2
CN(c1ccccc1)S(=O)(=O)c1cc(C(=O)OCC(N)=O)ccc1Cl,?,-3.6%,-1.1,-4.2%,5.3%,13.9
CCCCCCCNC(=O)C1(CC2CC(c3ccc(Cl)cc3)=NO2)CCN(C(=O)CCCCCBr)CC1 (stereo not drawn),18.4µM*,16.4µM*,11.0,41.9%,-2.8%,?
CS(=O)(=O)c1nc(-c2cccs2)cc(C(F)(F)F)n1,.,.,.,2µM*,4.47µM*,.
CCNc1c(NC(=O)Nc2ccc(F)cc2)c(=O)oc2ccccc12,.,.,-6.1,.,.,.
CC(C)(C)C(=O)c1sc2nc(-c3cccs3)cc(C(F)(F)F)c2c1N,-10.2%,-9.6%,-1.0,10µM*,-8.7%,-24.1
COc1ccc(N(C)S(=O)(=O)c2cccc3cccnc23)c(OC)c1,18.4µM*,?,4.4,-0.5%,-1.7%,22.2
CCC(=O)Nc1cc(NC(=O)CC)cc(-c2nc3ccccc3o2)c1,.,.,-0.6,.,.,.
CCCCc1nnc(NC(=O)CCS(=O)(=O)c2ccc(C)cc2)s1,?,13µM*,-4.4,.,.,5.7
O=C(COc1ccc2ccccc2c1Br)Nc1cccnc1,?,16.4µM*,-0.8,21.5%,1.6%,?
COc1ccc(CNC(=O)[C@@H](NC(=O)N2CCn3c2nc2ccccc23)C(C)C)cc1,.,.,6.5,.,.,.
Cc1cccc(N(C)c2ccc3cc(S(=O)(=O)N4CCCC4)ccc3n2)c1,16.4µM*,16.4µM*!,-0.2,-28.8%,-17.0%,-11.6
Cc1cccc(N2CCN(S(=O)(=O)c3cc(C(=O)Nc4ccccc4Cl)ccc3F)CC2)c1C,23.1µM*,?,7.5,.,.,.
CC(=O)Nc1cccc(NC(=O)c2cccc(OCc3ccccc3)c2)c1,18.4µM*,20.6µM*,-1.9,22.7%,3.5%,68.3
Cc1cccc(-n2ncc3c2CCCC3NC(=O)CCc2ccncc2)c1C (stereo not drawn),6.51µM*,11.6µM*,0.0,34.5%,?,0.0
O=c1c2ccccc2sc2ccc(NCCCN3CCOCC3)cc12,23.1µM*,?,5.9,.,.,0.0
CC(=O)Nc1cc(C(F)(F)F)ccc1Oc1cccc(Br)c1,13µM*,23.1µM*,0.2,?,12.6µM*,?

# Assay outcomes as filed in PubChem.
